Most compounds without a hit are left out; they make up all but 4.6% or so of the library.
IL1B NFkB inh = blocks IL-1B driven NFkB nuclear translocation in HUVEC cells; HUVEC IL-1B NFkB p65 nuclear translocation imaging; inhibition, % at 2 µM; 0.43% of 94,000 active; AID 796;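 active means inhibition above about 30% together with a positive call from visual inspection of the well image, limit read from the data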;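 further: nuclear over cytoplasmic p65 intensity ratio measured by imaging; 0% = IL-1B stimulated DMSO wells and 100% = unstimulated DMSO wells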
sEH inhibitor = inhibitors of human soluble epoxide hydrolase | inhibition, % at 2 µM | 0.34% of 91,000 active | recombinant human sEH enzymatic activity assay | AID 707; in the data active means inhibition above about 80%
Cav3 T inh = inhibitors of human Cav3.2 T-type calcium channel; O95180; Cav3.2-expressing cells, Fluo-4 calcium fluorescence FDSS; active compounds read low; B-score at 10 µM; 4% of 100,000 active;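 active means single-dose well whose peak fluorescence ratio is a statistical outlier from its plate by either plate-standardised score or position-corrected B-score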
IL1B NFkB pot = enhances IL-1B driven NFkB nuclear translocation; HUVEC IL-1B NFkB p65 nuclear translocation imaging; activation, % at 2 µM; 0.3% of 94,000 active;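 active means activation above 40%, about the mean plus 3 SD, also judged a hit on visual image review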;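 further: percent activation is computed from the nuclear over cytoplasmic p65 intensity ratio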
HUVEC tox IL1B = HUVEC cytotoxicity counter-screen, IL-1B stimulated; HUVEC cell count loss, Hoechst imaging; cell count reduction, % at 2 µM; 0.41% of 94,000 active; AID 845;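 active means cell count reduction more than 3 SD above the screen-wide mean, cut at about 70% in these data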;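 further: normalized per plate to untreated control cells as the no-loss baseline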
sEH activator = soluble epoxide hydrolase (human) activation; activation, % at 2 µM; P34913; AID 717; 0.04% of 91,000 active; purified human sEH enzymatic activity, activator screen; in the data active means activation above about 37%
* marks the source's active call; other numbers are inactive results; · = no result shown.

SMILES	IL1B NFkB inh	sEH inhibitor	Cav3 T inh	IL1B NFkB pot	HUVEC tox IL1B	sEH activator
c1ccc(C(c2nnnn2C2CCCC2)N2CCN(c3nc4ccccc4s3)CC2)cc1 (centres undefined)	4	-10	-8.2*	-5	-36	10
O=C(c1cccs1)N1CCN(S(=O)(=O)c2ccccc2)CC1	10	-3	-0.098	-10	22	1
CCc1cccc(NC(=O)NC2CCCCC2)c1	-7	94*	-1.3	7	0	-94
O=c1c2ccccc2c(C=NC2CCS(=O)(=O)C2)c(O)n1-c1ccccc1 (centres undefined)	-14	15	-0.38	14	6	-14
COc1ccc(-n2nnnc2-c2cnc(N3CCCC3)nc2C(F)(F)F)cc1	·	-11	-3	·	·	11
COc1cc(NS(=O)(=O)c2ccc(C)c(C)c2)c(OC)cc1Cl	-16	-6	-6.6*	16	-16	9
COC(=O)c1cc(=O)nc2sccn12	-42	1	0.4	42*	-33	0
CCn1c(SCC(=O)Nc2ccc(C(=O)OC)cc2)nc2cccnc21	3	-3	-0.27	-3	-8	6
Cc1ccc(-c2nn(-c3ccccc3)cc2C=C2C(=O)CC(C)(C)CC2=O)cc1	6	-3	2.2	-6	-12	4
COc1ccc(Cn2nnnc2C(c2ccccc2)N2CCN(C3CCCC3)CC2)cc1 (centres undefined)	·	·	0.67	·	·	·
O=C(OCC(=O)N1N=C(c2ccc(Cl)cc2)CC1c1ccco1)c1ccccc1O (centres undefined)	-9	-9	-4.7*	9	20	10
Cc1oc(-c2cccc(Cl)c2)nc1CN1CCC(C(=O)NCc2ccco2)CC1	-2	7	-4.3*	2	5	-5
CCN(Cc1ccccc1)C(c1ccc(C(F)(F)F)cc1)c1nnnn1C(C)(C)C (centres undefined)	4	48	-4.4*	-4	-26	-45
CCOC(=O)C1=C(N)OC2=C(C(=O)CC(C)(C)C2)C1c1ccoc1 (centres undefined)	3	-1	-0.85	-3	-54	4
O=S(=O)(Nc1nc2ccccc2nc1NCc1ccco1)c1ccccc1	-4	-1	-1.3	4	-21	0
CCNC(=O)n1nccc1C(C)Oc1ccccc1 (centres undefined)	16	4	0.084	-16	-7	-5
COC(=O)C1=C(C)NC2=C(C(=O)CCC2)C1c1cn(Cc2ccc(Cl)cc2Cl)nc1-c1ccccc1 (centres undefined)	-10	6	-7.3*	10	-26	-4
N#C/C(=C/c1ccc(N2CCCCCC2)o1)c1cccc(F)c1	12	-10	-4.3*	-12	18	9
Cc1sc2nc(SCc3nnc(-c4cccs4)o3)n(C3CCCC3)c(=O)c2c1C	8	-1	-3.5	-8	-11	2
COc1ccc(NC(=O)C2CCCCN2S(=O)(=O)c2ccc(F)cc2)c(OC)c1 (centres undefined)	-4	6	-0.24	4	-2	-6
O=C(c1nn(Cc2ccccc2)c(=O)c2ccccc12)N1CCc2ccccc2C1	-1	-6	-4*	1	4	5
c1csc(C(c2nnnn2C2CCCC2)N2CCCC3(CCCCC3)C2)c1 (centres undefined)	7	-8	-5.7*	-7	2	11
CCC(=O)N(CCC(c1ccco1)c1ccccc1OC)Cc1cccs1 (centres undefined)	-9	6	-5.8*	9	9	-6
CCCCCC(=O)Nc1cccc(C2=NOC3(C2)C[C@@H](C(N)=O)N(C(=O)c2cc([N+](=O)[O-])cc([N+](=O)[O-])c2C)C3)c1 (some centres undefined)	·	·	-0.22	·	·	·
CCOC(=O)C1CCN(C(=O)CCS(=O)(=O)c2ccc3c(c2)CCN3C(C)=O)CC1	-7	-28	1.9	7	-13	23
SMILES	IL1B NFkB inh	sEH inhibitor	Cav3 T inh	IL1B NFkB pot	HUVEC tox IL1B	sEH activator
CCc1ccc(NC(=O)c2ccc(C3SCC(=O)N3CCc3ccccc3)cc2)cc1 (centres undefined)	8	17	·	-8	1	-16
Cc1nnc(NC(=O)c2ccc3ccccc3c2)o1	4	-17	-0.54	-4	15	19
COc1ccccc1NC(=O)N(Cc1ccco1)Cc1cc2ccc(C)c(C)c2[nH]c1=O	-26	7	-6.7*	25	11	-7
O=C1c2ccccc2NC(c2ccc(Cl)cc2Cl)N1Cc1ccccc1 (centres undefined)	-14	9	-5.3*	14	4	-7
O=C(N(Cc1ccccc1)c1ccccn1)C12CC3CC(CC(C3)C1)C2	-6	4	-3.6*	6	9	-7
CCOC(=O)c1sc(NC(=O)Cn2nnc3sc4c(c3c2=O)CCCC4)nc1C	-14	7	-4.6*	14	-19	-4
COc1ccc(CSc2nnc(Cc3sc(-c4ccccc4)nc3-c3ccccc3)o2)cc1	·	12	-5.2*	·	·	-11
Cc1cc(N2CCC(C(=O)Nc3ccc(F)cc3)CC2)nc(-c2ccccc2)n1	6	71	-6.9*	-6	8	-71
Cc1noc2ncc(C(=O)c3cc(F)ccc3O)cc12	-30	-15	·	30	93*	14
CCCN(CCC)c1nc(NC2CCN(C(=O)OCC)CC2)nc(OC)n1	-16	-11	-11*	16	-2	11
Cc1ccc(CN2CCC(c3nc4ccc(Cl)cc4[nH]3)CC2)cc1	34*	-1	-3	-34	0	4
COc1ccc(/C(O)=C/C(=O)C(=O)NNC(=O)C(O)(c2ccccc2)c2ccccc2)cc1	-5	-13	-9.7*	5	-8	16
CCOc1cc(N(CC)CC)ccc1/C=C(/C#N)c1nc2ccccc2[nH]1	-12	7	·	12	-45	-4
O=C(COC(=O)[C@H](Cc1ccccc1)NS(=O)(=O)c1ccccc1F)NC1CCCCC1	2	37	-4.9*	-2	-3	-36
CC(=O)Nc1nc(C)c(Oc2ccc(Cl)cc2Cl)c(=O)[nH]1	-1	-9	0.66	1	2	6
Cc1ccccc1-n1nc2c(c1NC(=O)c1c(-c3ccccc3Cl)noc1C)CSC2	-4	-2	-5.9*	4	-39	2
COc1ccc(NC(=O)N2CCC(C(=O)c3ccc(F)cc3)CC2)cc1	-6	3	0.52	6	2	-1
CC1CN(c2oc(COc3ccc(Cl)cc3Cl)nc2C#N)CC(C)O1 (centres undefined)	-3	8	-4.7*	3	-7	-9
O=C(CSc1ccc(Cl)cc1)Nn1cnnc1	-5	-10	0.13	5	18	7
Cc1cccc(NC(=O)Cn2cccc2)c1	2	2	-0.064	-2	-20	-2
COc1ccc(OC)c(C(c2nnnn2C2CCCC2)N2CCN(c3ccc(F)cc3)CC2)c1 (centres undefined)	-5	-11	-9.4*	5	0	8
Cc1ccc(-n2nnnc2SC(C)C(N)=O)c(C)c1 (centres undefined)	-6	-1	0.0073	6	-64	3
Cc1ccc2ccc(C(Nc3ccccn3)c3ccccc3)c(O)c2n1 (centres undefined)	-20	7	-2.5	20	-9	-7
CCSc1nc2c(sc3nc(C)cc(C)c32)c(=O)[nH]1	-5	10	·	5	-37	-8
CCOC(=O)/C=C/S(=O)(=O)c1ccc(NC(C)=O)cc1	33*	-3	0.71	-33	-8	5

Compound activity as filed in PubChem.
